Inconclusive results are not listed. Entries that show only a call come without a potency. Values without a mark were called inactive. The source made the active and inactive calls. Unless noted, calls follow the shape of the dose curve; as a rule, active = well fitted curve in the direction sought with a large enough effect in the repeat runs; inconclusive = weak or mixed curves; inactive = no such curve, though single readings can be large; an effect the other way counts as inactive or inconclusive.
Legend:
[1] = qHTS assay to identify small molecule antagonists of the estrogen related receptor (ERR) signaling pathway from Tox21 library - cell viability counter screen (AID 1224834); also: nearly all actives have a fitted effect of over 30% in size
Summary of the method: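 ERR cells, 2,000/well; 6 h settle at 37 C/5% CO2; pin-tool compound transfer in DMSO; 17.5 h at 37 C; CellTiter-Fluor, 30 min; fluorescence intensity.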

[2] = target: Luciferin 4-monooxygenase (Photinus pyralis) (UniProt P08659); experiment: qHTS assay to identify small molecule inhibitors of firefly luciferase (AID 1224835); also: series mostly up to about 120 µM; nearly all actives have a fitted effect of over 25% in size
Summary of the method: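 Inhibition of purified Photinus luciferase is measured by luminescence. Substrate levels (D-luciferin, ATP) sit at their KM values. Each compound is tested in a concentration series.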

[3] = qHTS assay to identify small molecule agonists of the constitutive androstane receptor (CAR) signaling pathway - cell viability counter screen (AID 1224836); also: series mostly up to about 92 µM; nearly all actives have a fitted effect of over 45% in size
Summary of the method: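 Compound titrations (15 concentrations) went onto HepG2-CYP2B6-hCAR cells 4 h after seeding, alongside PK11195 at a final 0.75 uM; a 23 h, 37 C/5% CO2 incubation preceded CellTiter-Fluor viability measurement.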

[4] = qHTS assay to identify small molecule antagonists of the constitutive androstane receptor (CAR) signaling pathway - cell viability counter screen (AID 1224837); also: series mostly up to about 92 µM; nearly all actives have a fitted effect of over 45% in size
Summary of the method: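 Viability was measured with CellTiter-Fluor in a HepG2 line carrying stably transfected hCAR and a CYP2B6-2.2kb construct. Cells were exposed for 23 hr at 37 C to 15 compound concentrations with 50 nM CITCO as agonist.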

[5] = target: Nuclear receptor subfamily 1 group I member 3 (Homo sapiens) (UniProt Q14994); experiment: qHTS assay to identify small molecule antagonists of the constitutive androstane receptor (CAR) signaling pathway (AID 1224838);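 also: HepG2 cells stably expressing hCAR with CYP2B6 luciferase reporter stimulated by CITCO; nearly all actives have a fitted effect of over 40% in size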
Summary of the method: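 Antagonist mode used CITCO at a final 50 nM to activate CAR in human hepatoma HepG2 cells carrying stable hCAR and a 2.2 kb CYP2B6 promoter-luciferase construct. Compounds were tested at 15 concentrations over 24 h, with luminescence as the end point.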

[6] = target: Nuclear receptor subfamily 1 group I member 3 (Homo sapiens) (UniProt Q14994); experiment: qHTS assay to identify small molecule agonists of the constitutive androstane receptor (CAR) signaling pathway (AID 1224839); also: series mostly up to about 92 µM; nearly all actives have a fitted effect of over 15% in size
Summary of the method: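 In this screen, CAR-driven CYP2B6 promoter activity is measured by luminescence in HepG2-CYP2B6-hCAR cells after 24 h with test compounds and 0.75 uM PK11195 (final concentration).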

[7] = qHTS assay to identify small molecule antagonists of the estrogen related receptor signaling pathway with the pleiotropic PPARgamma coactivator (PGC) from Tox21 10K library - cell viability counter screen (AID 1224840; active = well fitted cell-killing curve with a large enough effect in the repeat runs, not every such curve was filed as active; also: nearly all actives have a fitted effect of over 40% in size)
Summary of the method: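 Multiplexed viability counter screen in the PGC/ERR cell line: cells treated with DMSO-dissolved compounds for 17.5 hours at 37 C, then viability measured as CellTiter-Fluor fluorescence.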

[8] = qHTS assay to identify small molecule antagonists of the estrogen related receptor signaling pathway with the pleiotropic PPARgamma coactivator (PGC) from Tox21 10K library (AID 1224841; call rule not given here; also: actives are mostly falling curves and most rising ones were filed inactive; nearly all actives have a fitted effect of over 50% in size; also: potency is read from the fitted curve at half-maximal effect)
Summary of the method: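 Steps: plate 2,000 PGC/ERR cells per well; incubate 6 h at 37 C with 5% CO2; transfer compounds from DMSO stocks by pin tool; incubate 18 h at 37 C; add One-Glo; measure luminescence 30 min later.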

[9] = qHTS assay to identify small molecule agonists of the estrogen related receptor signaling pathway with the pleiotropic PPARgamma coactivator (PGC) from Tox21 10K library (AID 1224842); also: nearly all actives have a fitted effect of over 15% in size
Summary of the method: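 Luminescence from One-Glo (30 min, room temperature) measured after PGC/ERR cells had 18 h at 37 C with pinned compound (23 nL in DMSO). Cells had been seeded at 2,000 per well and pre-incubated 6 h.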

Luciferin 4-monooxygenase (Photinus pyralis), sequence (P08659 whole entry, looked up): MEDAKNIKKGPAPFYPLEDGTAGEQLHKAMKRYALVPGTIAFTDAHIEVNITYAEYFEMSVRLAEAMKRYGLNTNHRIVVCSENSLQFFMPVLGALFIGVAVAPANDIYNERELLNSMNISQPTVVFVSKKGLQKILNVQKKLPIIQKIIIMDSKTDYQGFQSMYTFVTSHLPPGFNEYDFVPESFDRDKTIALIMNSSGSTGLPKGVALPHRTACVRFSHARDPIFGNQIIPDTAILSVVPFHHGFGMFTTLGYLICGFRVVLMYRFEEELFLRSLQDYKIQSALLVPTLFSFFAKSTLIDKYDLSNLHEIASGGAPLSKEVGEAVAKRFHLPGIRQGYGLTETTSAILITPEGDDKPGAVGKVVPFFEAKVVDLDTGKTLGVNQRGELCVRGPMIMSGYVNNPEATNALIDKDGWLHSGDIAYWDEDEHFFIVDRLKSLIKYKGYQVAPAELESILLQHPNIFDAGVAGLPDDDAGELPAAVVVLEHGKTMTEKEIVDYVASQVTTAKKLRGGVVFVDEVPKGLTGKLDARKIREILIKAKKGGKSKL
Nuclear receptor subfamily 1 group I member 3 (Homo sapiens), sequence (Q14994 whole entry, looked up): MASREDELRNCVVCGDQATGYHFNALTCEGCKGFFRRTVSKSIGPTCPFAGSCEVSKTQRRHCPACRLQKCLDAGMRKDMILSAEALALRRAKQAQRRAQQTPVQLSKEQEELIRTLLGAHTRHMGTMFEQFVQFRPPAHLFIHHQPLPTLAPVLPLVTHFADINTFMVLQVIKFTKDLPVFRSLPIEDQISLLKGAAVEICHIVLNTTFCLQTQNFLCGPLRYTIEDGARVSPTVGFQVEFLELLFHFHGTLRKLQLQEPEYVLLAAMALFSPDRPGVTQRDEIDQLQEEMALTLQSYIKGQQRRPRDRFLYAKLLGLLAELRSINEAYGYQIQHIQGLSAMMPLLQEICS

SMILES | Potency [1] | Potency [2] | Potency [3] | Potency [4] | Potency [5] | Potency [6] | Potency [7] | Potency [8] | outcome [9]
Cc1cnc(NS(=O)(=O)c2ccc(N)cc2)nc1 | inactive | inactive | inactive | inactive | inactive | inactive | inactive | inactive | inactive
O=C(O)CNC(=O)c1ccc([N+](=O)[O-])cc1 | inactive | inactive | inactive | inactive | inactive | inactive | inactive | inactive | inactive
COC(C)(C)CCCC(C)CC=O (stereo not given) | inactive | inactive | inactive | inactive | inactive | inactive | inactive | inactive | inactive
Cc1ccc(Cl)cc1Cl | inactive | inactive | inactive | inactive | inactive | inactive | inactive | inactive | inactive
CCCCCCCCCCCCN(CCCCCCCCCCCC)CCCCCCCCCCCC | inactive | inactive | inactive | inactive | inactive | inactive | inactive | inactive | inactive
CCCCCCCCS(=O)(=O)Cl | inactive | inactive | inactive | inactive | inactive | inactive | inactive | inactive | inactive
CC(C)NC(=O)NC(C)C | inactive | inactive | inactive | inactive | inactive | inactive | inactive | inactive | inactive
CC1(C)C(O)C(C)(C)C1O (stereo not given) | inactive | inactive | inactive | inactive | inactive | inactive | inactive | inactive | inactive
CCOC(=O)C(=O)OCC | inactive | inactive | inactive | inactive | inactive | inactive | inactive | inactive | inactive
CC(C)(O)C#CC(C)(C)O | inactive | inactive | inactive | inactive | inactive | inactive | inactive | inactive | inactive
O=[N+]([O-])c1ccc(F)cc1F | inactive | inactive | inactive | inactive | inactive | inactive | inactive | inactive | inactive
CN1CC(=O)NC1=N | inactive | inactive | inactive | inactive | inactive | inactive | inactive | inactive | inactive
CC1(C)CO[C@@H](CC(=O)O)CN1 | inactive | inactive | inactive | inactive | inactive | inactive | inactive | inactive | inactive
CCSC(=O)N(CC(C)C)CC(C)C | inactive | inactive | inactive | inactive | inactive | inactive | inactive | inactive | inactive
CS(=O)(=O)O | inactive | inactive | inactive | inactive | inactive | inactive | inactive | inactive | inactive
NS(=O)(=O)c1cc(C(=O)O)cc(N2CCCC2)c1Oc1ccccc1 | inactive | inactive | inactive | inactive | inactive | inactive | inactive | inactive | inactive
CC(C)(O)C(=O)c1ccccc1 | inactive | inactive | inactive | inactive | inactive | inactive | inactive | inactive | inactive
CCOc1ccc(C(=O)OCCN(CC)CC)cc1 | inactive | inactive | inactive | inactive | inactive | inactive | inactive | inactive | inactive
CN(C)CCCSc1ccccc1NC(=O)/C=C/c1ccccc1 | inactive | inactive | inactive | inactive | inactive | inactive | inactive | inactive | inactive
O=Cc1cccc([N+](=O)[O-])c1 | inactive | inactive | inactive | inactive | inactive | inactive | inactive | 24.2 µM (active) | inactive
CCCCCCOC(=O)CCCCC(=O)OCCCCCC | inactive | inactive | inactive | inactive | inactive | inactive | inactive | inactive | inactive
C1OCOCO1 | inactive | inactive | inactive | inactive | inactive | inactive | inactive | inactive | inactive
OCCCC1CCCCC1 | inactive | inactive | inactive | inactive | inactive | inactive | inactive | inactive | inactive
Cn1c(N)c(N=O)c(=O)n(C)c1=O | inactive | inactive | inactive | inactive | inactive | inactive | inactive | inactive | inactive
Cc1sccc1Br | inactive | inactive | inactive | inactive | inactive | inactive | inactive | inactive | inactive

Source: PubChem BioAssay (Tox21)
